# Assay results published in PubChem BioAssay (Tox21).
# Values without a mark were called inactive. Inconclusive results are not listed. A call without a number means that no potency is given here. Calls of active or inactive are those of the source. Unless noted, calls follow the shape of the dose curve; as a rule, active = well fitted curve in the direction sought with a large enough effect in the repeat runs; inconclusive = weak or mixed curves; inactive = no such curve, though single readings can be large; an effect the other way counts as inactive or inconclusive.
# What was measured:
# [1] = molecular target: Thyrotropin receptor (Homo sapiens) (UniProt P16473); assay: qHTS assay to identify small molecule antagonists of the thyroid stimulating hormone receptor (TSHR) signaling pathway (AID 1259385; calls by dose curve; also: nearly all actives have a fitted effect of over 20% in size)
# Sequence of Thyrotropin receptor (Homo sapiens) (P16473 whole entry, looked up): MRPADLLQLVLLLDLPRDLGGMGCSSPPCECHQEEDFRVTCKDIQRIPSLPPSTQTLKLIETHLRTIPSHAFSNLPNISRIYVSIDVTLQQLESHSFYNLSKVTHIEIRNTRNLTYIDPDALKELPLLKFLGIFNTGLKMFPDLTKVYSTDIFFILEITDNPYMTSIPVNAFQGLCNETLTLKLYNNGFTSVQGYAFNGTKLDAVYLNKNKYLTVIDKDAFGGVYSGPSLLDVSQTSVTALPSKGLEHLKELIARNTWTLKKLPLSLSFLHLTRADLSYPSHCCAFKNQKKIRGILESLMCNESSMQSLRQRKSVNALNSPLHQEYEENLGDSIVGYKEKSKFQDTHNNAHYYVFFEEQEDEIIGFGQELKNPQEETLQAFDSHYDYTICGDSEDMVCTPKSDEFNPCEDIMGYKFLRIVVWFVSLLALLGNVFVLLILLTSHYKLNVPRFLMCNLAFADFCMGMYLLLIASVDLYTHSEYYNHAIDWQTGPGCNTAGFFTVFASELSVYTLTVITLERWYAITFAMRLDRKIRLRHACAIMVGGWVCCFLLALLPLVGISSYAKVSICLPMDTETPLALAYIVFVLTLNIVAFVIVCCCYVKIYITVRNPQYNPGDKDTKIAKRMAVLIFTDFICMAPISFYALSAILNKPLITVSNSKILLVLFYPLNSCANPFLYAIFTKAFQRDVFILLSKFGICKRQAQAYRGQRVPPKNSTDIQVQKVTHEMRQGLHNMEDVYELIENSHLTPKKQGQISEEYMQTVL
# Procedure, shortened: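 TSHR-HEK293 cells were plated and held 18 h at 37C/5% CO2, then given compound plus Ro20-1724 and stimulated with TSH at 1.5 ng/mL final. After 30 min at room temperature, cAMP was detected with cAMP-d2/anti-cAMP-cryptate (1 h) by fluorescence.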
# [2] = qHTS assay to identify small molecule agonists of the estrogen receptor alpha (ER-alpha) signaling pathway in the presence of an antagonist - cell viability counter screen (AID 1259386);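 also: series mostly up to about 92 µM; cells exposed to compounds for 22 h at 37 °C before the viability read; nearly all actives have a fitted effect of over 30% in size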
# Procedure, shortened: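 In this counter screen, compound effects on VM7Luc4E2 viability were tested in the presence of the antagonist ICI-182,780 at 10.0nM final. Compounds were dosed at 15 concentrations, exposure lasted 22hr, and the CellTiter-Fluor signal was read.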
# [3] = molecular target: Progesterone receptor (Homo sapiens) (UniProt P06401); assay: qHTS assay to identify small molecule antagonists of the progesterone receptor (PR) signaling pathway (AID 1346795; active = well fitted inhibition curve with a large enough effect in the signal ratio in the repeat runs, not every such curve was filed as active; the % refers to the signal ratio)
# Sequence of Progesterone receptor (Homo sapiens) (P06401 whole entry, looked up): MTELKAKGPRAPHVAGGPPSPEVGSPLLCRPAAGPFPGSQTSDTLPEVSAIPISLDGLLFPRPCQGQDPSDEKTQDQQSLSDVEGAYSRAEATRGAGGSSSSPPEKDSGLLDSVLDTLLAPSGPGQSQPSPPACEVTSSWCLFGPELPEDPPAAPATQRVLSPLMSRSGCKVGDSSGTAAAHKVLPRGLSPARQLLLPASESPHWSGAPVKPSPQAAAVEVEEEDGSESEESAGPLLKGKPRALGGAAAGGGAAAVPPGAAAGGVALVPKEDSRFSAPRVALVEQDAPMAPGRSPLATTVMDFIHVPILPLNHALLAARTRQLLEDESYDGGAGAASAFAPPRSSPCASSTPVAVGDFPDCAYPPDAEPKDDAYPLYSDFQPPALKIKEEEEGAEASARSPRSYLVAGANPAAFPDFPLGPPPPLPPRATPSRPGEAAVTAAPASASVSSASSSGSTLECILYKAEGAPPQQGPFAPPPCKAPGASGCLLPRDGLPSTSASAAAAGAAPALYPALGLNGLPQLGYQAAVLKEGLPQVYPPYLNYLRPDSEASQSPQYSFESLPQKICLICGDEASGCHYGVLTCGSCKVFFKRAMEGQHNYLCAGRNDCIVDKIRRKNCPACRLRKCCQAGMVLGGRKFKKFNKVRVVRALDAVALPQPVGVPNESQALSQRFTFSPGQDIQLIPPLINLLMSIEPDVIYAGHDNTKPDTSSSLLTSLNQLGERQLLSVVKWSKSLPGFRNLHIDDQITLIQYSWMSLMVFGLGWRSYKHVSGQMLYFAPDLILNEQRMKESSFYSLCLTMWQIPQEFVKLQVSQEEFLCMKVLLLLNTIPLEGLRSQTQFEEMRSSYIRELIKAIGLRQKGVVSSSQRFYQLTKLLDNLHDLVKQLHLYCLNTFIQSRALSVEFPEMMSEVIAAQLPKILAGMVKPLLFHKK
# Procedure, shortened: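 Screening used a GripTite HEK293T line with PR-responsive UAS-beta-lactamase. Cells were challenged with compound in the presence of 1 nM R5020 final for 16 hr at 37C; B/G FRET substrate, 2 hr room temperature, fluorescence.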
# [4] = qHTS assay to identify small molecule antagonists of the progesterone receptor (PR) signaling pathway - cell viability counter screen (AID 1346798); also: series mostly up to about 92 µM; nearly all actives have a fitted effect of over 50% in size
# Procedure, shortened: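 Measures cytotoxicity in parallel with the PR antagonist reporter read: HEK293T PR-UAS-bla cells get compound and R5020 for 16 hr, and remaining viable cells are quantified by CellTiter-Glo luminescence.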
# [5] = qHTS assay to identify small molecule agonists of the progesterone receptor (PR) signaling pathway - cell viability counter screen (AID 1346799; calls by dose curve; also: nearly all actives have a fitted effect of over 45% in size)
# Procedure, shortened: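 Using the same plates as the PR reporter screen, HEK293T PR-UAS-bla cells received compounds for 16 hr at 37C and were then lysed with CellTiter-Glo; luminescence was read 30 min later at room temperature.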
# [6] = qHTS assay to identify small molecule antagonists of the TGF-beta/Smad signaling pathway - cell viability counter screen (AID 1346824); also: nearly all actives have a fitted effect of over 50% in size
# Procedure, shortened: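 SBE-bla HEK 293T cells were plated overnight at 37 C, then given compounds in DMSO plus TGF-beta1 (added as 0.25 ng/mL solution) for 5 hr. After the bla read, CellTiter-Glo was added to the same wells and luminescence read after 30 min at room temperature.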
# [7] = qHTS assay to identify small molecule agonists of the TGF-beta/Smad signaling pathway (AID 1346859; active = well fitted activation curve with a large enough effect in the signal ratio in the repeat runs, not every such curve was filed as active; the % refers to the signal ratio; also: series mostly up to about 77 µM)
# Procedure, shortened: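 Beta-lactamase reporter activity downstream of Smad binding elements was measured in stably transfected HEK 293T cells; compounds were incubated for 5 hr, substrate for 2 hr at room temperature.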
# [8] = Human pregnane X receptor (PXR) small molecule agonists, qHTS cell viability counter screen (AID 1346977); also: nearly all actives have a fitted effect of over 50% in size; also: potency is read from the fitted curve at half-maximal effect
# Procedure, shortened: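 After a 5hr pre-incubation, PXR-Luc HepG2 cells received compounds plus positive control in DMSO and were kept 24hr at 37C. Cell viability was quantified by fluorescence from CellTiter-Fluor added for the final hour.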
# [9] = Caspase-3/7 induction in HepG2 cells by small molecules, qHTS assay (AID 1346978); also: nearly all actives have a fitted effect of over 15% in size
# Procedure, shortened: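 Wild-type HepG2 cells (2,000/well) were settled 5 h at 37 C, 5% CO2, then exposed to compounds in DMSO for 17 h. Caspase-3/7 activity was read by luminescence 30 min after adding Caspase-Glo 3/7 reagent at room temperature.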
# [10] = Caspase-3/7 induction in CHO-K1 cells by small molecules, qHTS cell viability counter screen (AID 1346979); also: nearly all actives have a fitted effect of over 35% in size; also: potency is read from the fitted curve at half-maximal effect
# Procedure, shortened: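 Multiplexed with Caspase-Glo 3/7 in CHO-K1 cells, this counter screen added CellTiter-Fluor after 16hr of compound exposure and recorded fluorescence 1hr later.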
# [11] = Caspase-3/7 induction in HepG2 cells by small molecules, qHTS cell viability counter screen (AID 1346981); also: nearly all actives have a fitted effect of over 30% in size; also: potency is read from the fitted curve at half-maximal effect; as to activity change, negative = cytotoxicity: series mostly up to about 92 µM
# Procedure, shortened: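 In this quantitative HTS counter screen, compounds delivered in DMSO were left on unmodified HepG2 cells for 16 hr at 37 C. Viability was then determined fluorometrically with CellTiter-Fluor, in parallel with caspase-3/7 induction in the same wells.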
# [12] = molecular target: Nuclear receptor subfamily 1 group I member 2 (Homo sapiens) (UniProt O75469); assay: Human pregnane X receptor (PXR) small molecule agonists, qHTS assay (AID 1346982); also: nearly all actives have a fitted effect of over 35% in size; also: potency is read from the fitted curve at half-maximal effect
# Sequence of Nuclear receptor subfamily 1 group I member 2 (Homo sapiens) (O75469 whole entry, looked up): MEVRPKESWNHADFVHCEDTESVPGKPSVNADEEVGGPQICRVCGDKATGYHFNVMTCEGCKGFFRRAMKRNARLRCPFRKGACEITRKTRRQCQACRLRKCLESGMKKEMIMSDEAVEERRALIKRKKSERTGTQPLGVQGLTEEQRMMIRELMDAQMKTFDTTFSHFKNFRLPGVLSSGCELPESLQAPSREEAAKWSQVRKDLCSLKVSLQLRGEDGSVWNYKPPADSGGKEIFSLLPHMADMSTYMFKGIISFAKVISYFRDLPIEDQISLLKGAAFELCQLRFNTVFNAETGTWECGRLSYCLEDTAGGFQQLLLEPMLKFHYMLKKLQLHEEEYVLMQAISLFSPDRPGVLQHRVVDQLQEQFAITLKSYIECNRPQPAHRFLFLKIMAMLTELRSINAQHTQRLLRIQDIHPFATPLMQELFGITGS
# Procedure, shortened: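 Reporter HepG2 cells expressing PXR-Luc are cultured in charcoal-stripped FBS (5%), treated with compounds for 24 hr at 37 C, and assayed by ONE-Glo luminescence after 30 min at room temperature.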
# [13] = qHTS assay to identify small molecule agonists of the TGF-beta/Smad signaling pathway - cell viability counter screen (AID 1346829); also: top concentration of the series differs between compounds; nearly all actives have a fitted effect of over 45% in size
# Procedure, shortened: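 In parallel with the Smad reporter read, viability of HEK 293T cells stably carrying SBE-bla is quantified by ATP luminescence following 5 hr compound treatment.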
# [14] = Caspase-3/7 induction in CHO-K1 cells by small molecules, qHTS assay (AID 1346980); also: nearly all actives have a fitted effect of over 15% in size
# Procedure, shortened: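 Wild-type cells were seeded at 1,500 per well and settled 5 hr at 37 C, 5% CO2, then exposed to DMSO-dissolved compounds for 17 hr. Caspase-Glo 3/7 reagent was added, and luminescence was read after 30min at room temperature.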
# [15] = molecular target: Nuclear receptor subfamily 1 group I member 2 (Homo sapiens) (UniProt O75469); assay: CYP3A4 induction through human pregnane X receptor (PXR) by small molecules, qHTS assay (AID 1346984); also: nearly all actives have a fitted effect of over 40% in size
# Procedure, shortened: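 Induction measured in HepG2-based DPX-2 cells co-expressing human PXR and a CYP3A4 promoter-driven luciferase. After a 24-hour compound exposure, cells received CYP3A4 luciferin substrate at 3uM final for 3 hours, and light output was then recorded.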
# [16] = molecular target: Nuclear receptor subfamily 1 group I member 2 (Homo sapiens) (UniProt O75469); assay: Human pregnane X receptor (PXR) activation by small molecules, qHTS assay (AID 1346985); also: nearly all actives have a fitted effect of over 40% in size
# Procedure, shortened: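 DPX-2 cells (HepG2 co-transfected with a PXR response element and a CYP3A4-promoter luciferase construct) were seeded at 2,000 per well, rested 5 hr at 37C, then exposed to DMSO-dissolved compounds for 24 hr. Activation was read as luciferase luminescence.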
# [17] = molecular target: Thyrotropin-releasing hormone receptor (Homo sapiens) (UniProt P34981); assay: qHTS assay to identify small molecule antagonists of the thyrotropin-releasing hormone receptor (TRHR) signaling pathway (AID 1346877; active = well fitted inhibition curve with a large enough effect in the repeat runs, not every such curve was filed as active; also: series mostly up to about 51 µM)
# Sequence of Thyrotropin-releasing hormone receptor (Homo sapiens) (P34981 whole entry, looked up): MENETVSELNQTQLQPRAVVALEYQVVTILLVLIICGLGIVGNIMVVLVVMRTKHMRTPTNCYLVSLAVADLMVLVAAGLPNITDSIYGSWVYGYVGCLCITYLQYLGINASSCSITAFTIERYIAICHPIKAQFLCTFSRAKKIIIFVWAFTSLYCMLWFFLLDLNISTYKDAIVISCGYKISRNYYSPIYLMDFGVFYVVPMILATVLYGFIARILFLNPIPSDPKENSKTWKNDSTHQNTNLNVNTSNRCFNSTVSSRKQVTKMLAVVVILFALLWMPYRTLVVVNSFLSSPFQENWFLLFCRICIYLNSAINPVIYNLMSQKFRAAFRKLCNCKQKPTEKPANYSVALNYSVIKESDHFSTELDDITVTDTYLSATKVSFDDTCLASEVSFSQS
# Procedure, shortened: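 Kinetic fluorescence (3 min, 1 s resolution) following stimulation with TRH at 1 nM final; HEK293 cells bearing human TRHR; 5 min compound preincubation at RT; concentration-response over 15 points, triplicates.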
# [18] = molecular target: Thyrotropin-releasing hormone receptor (Homo sapiens) (UniProt P34981); assay: qHTS assay to identify small molecule agonists of the thyrotropin-releasing hormone receptor (TRHR) signaling pathway (AID 1346891; calls by dose curve;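 also: HEK293 cells expressing TRHR with calcium dye readout; series mostly up to about 58 µM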)
# Procedure, shortened: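 Overnight-plated (18 h, 37 °C, 5% CO2) TRHR-Hek293 cells; 2 h calcium dye at 37 °C; compound in DMSO; 3-min kinetic fluorescence read.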
structure (smiles),measurement,setting,value
C1OCOCO1,Potency,[1],inactive
same,Potency,[2],inactive
same,Potency,[3],inactive
same,Potency,[4],inactive
same,Potency,[5],inactive
same,Potency,[6],inactive
same,outcome,[7],inactive
same,Potency,[8],inactive
same,Potency,[9],inactive
same,Potency,[10],inactive
same,Potency,[11],inactive
same,Potency,[12],inactive
NC(=O)c1cn(Cc2c(F)cccc2F)nn1,Potency,[1],inactive
same,Potency,[2],inactive
same,Potency,[3],inactive
same,Potency,[4],inactive
same,Potency,[5],inactive
same,Potency,[6],inactive
same,outcome,[13],inactive
same,outcome,[7],inactive
same,Potency,[8],inactive
same,Potency,[9],inactive
same,Potency,[10],inactive
same,outcome,[14],inactive
same,Potency,[11],inactive
same,Potency,[12],inactive
same,Potency,[15],inactive
same,Potency,[16],inactive
Nc1ccc(S(=O)(=O)Nc2ccnn2-c2ccccc2)cc1,"activity change, negative = inhibition",[1],0.942% [at 19 µM]
same,"activity change, negative = cytotoxicity",[2],1.05% [at 19 µM]
same,"activity change, negative = cytotoxicity",[5],-4.95% [at 19 µM]
same,"viability change, negative = cytotoxic",[6],6.26% [at 15.8 µM]
same,"activity change, negative = cytotoxicity",[13],13.7% [at 15.8 µM]
same,activation,[7],-0.937% [at 15.8 µM]
same,"activity, negative = inhibition",[17],2.52% [at 10.5 µM]
same,activation,[18],-0.182% [at 11.8 µM]
same,"activity change, negative = cytotoxicity",[8],-0.0622% [at 19 µM]
same,caspase activation,[9],0.58% [at 19 µM]
same,Potency,[10],inactive
same,caspase-3/7 activation,[14],1.89% [at 19 µM]
same,"activity change, negative = cytotoxicity",[11],-0.388% [at 19 µM]
same,activation,[12],-6.08% [at 19 µM]
same,Potency,[15],inactive
same,Potency,[16],inactive
CC(C)CNCC(C)C,Potency,[1],inactive
same,Potency,[2],inactive
same,Potency,[4],inactive
same,Potency,[5],inactive
same,Potency,[6],inactive
same,outcome,[13],inactive
same,outcome,[7],inactive
same,outcome,[17],inactive
same,Potency,[8],inactive
same,Potency,[9],inactive
same,Potency,[10],inactive
same,outcome,[14],inactive
same,Potency,[11],inactive
same,Potency,[12],inactive
O=c1[nH]c(=O)n([C@H]2C[C@H](O)[C@@H](CO)O2)cc1I,Potency,[1],inactive
same,Potency,[2],inactive
same,Potency,[3],inactive
same,Potency,[6],inactive
same,outcome,[13],inactive
same,outcome,[7],inactive
same,Potency,[8],inactive
same,Potency,[9],inactive
same,Potency,[10],inactive
same,outcome,[14],inactive
same,Potency,[11],inactive
CN(C)CCCSc1ccccc1NC(=O)/C=C/c1ccccc1,Potency,[1],inactive
same,Potency,[2],inactive
same,Potency,[3],inactive
same,Potency,[4],inactive
same,Potency,[6],inactive
same,outcome,[13],inactive
same,outcome,[7],inactive
same,outcome,[17],inactive
same,outcome,[18],inactive
same,Potency,[8],inactive
same,Potency,[9],inactive
same,Potency,[10],inactive
same,outcome,[14],inactive
same,Potency,[11],inactive
same,Potency,[15],inactive
Oc1ccc(C2CNCCc3c2cc(O)c(O)c3Cl)cc1 (stereo not drawn),Potency,[1],inactive
same,Potency,[2],inactive
same,Potency,[3],inactive
same,Potency,[4],inactive
same,Potency,[5],inactive
same,Potency,[6],inactive
same,outcome,[13],inactive
same,outcome,[7],inactive
same,Potency,[8],inactive
same,Potency,[9],inactive
same,Potency,[10],inactive
same,outcome,[14],inactive
same,Potency,[11],inactive
same,Potency,[12],inactive
C=C(C)C(=O)OCCCCCCCC(C)C,Potency,[1],inactive
same,Potency,[2],inactive
same,Potency,[3],inactive
same,Potency,[5],inactive
same,Potency,[6],inactive
same,outcome,[13],inactive
same,outcome,[7],inactive
same,outcome,[17],inactive
same,outcome,[18],inactive
same,Potency,[8],976 nM (active)
same,Potency,[9],inactive
same,Potency,[10],1090 nM (active)
same,outcome,[14],inactive
same,Potency,[11],1380 nM (active)
same,Potency,[12],870 nM (active)
